# Measured values from PubChem BioAssay AID1159580 (chemical genetic matrix, 2015).
# Among all 5,500 compounds or so, about 2,000 (36%) were called active. Not shown: some 18% with an inconclusive outcome. This is one part of the list. Unmarked numbers belong to inactive results. Rule as the data show it: active = normalized growth mostly below about 0.91 (no sharp cut-off); inconclusive = no clear call, values can overlap the other calls; inactive = mostly above about 0.92.
# Test: chemical genetic growth profiling, strain panel (AID 1159580);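 also: tested at 20 µM; growth read once vehicle control cultures reached saturation at 30 °C; 1 = growth at the plate median or of vehicle wells; lower values mean less growth of the strain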
# Details: growth OD
compound,measurement,setting,value
CC1=C2C(=CO[C@H](C)[C@H]2C)C(=O)C(C(=O)O)=C1O,normalized growth,"S. cerevisiae deletion strains, locus YJR066W, strain TOR1, hits give low values",0.799 (active)
same,normalized growth,"S. cerevisiae deletion strains, locus YKL009W, strain mrt4, hits give low values",0.936
same,normalized growth,"S. cerevisiae deletion strains, locus YKL068W, hits give low values",0.972
same,normalized growth,"S. cerevisiae deletion strains, locus YKL085W, strain MDH1 (second series), hits give low values",0.943
same,normalized growth,"S. cerevisiae deletion strains, locus YKL085W, strain MDH1, hits give low values",0.943
same,normalized growth,"S. cerevisiae deletion strains, locus YKL160W, strain elf1, hits give low values",0.95
same,normalized growth,"S. cerevisiae deletion strains, locus YKL190W, strain CNB1, hits give low values",0.979
same,normalized growth,"S. cerevisiae deletion strains, locus YKR001C, strain vps1, hits give low values",1
same,normalized growth,"S. cerevisiae deletion strains, locus YKR026C, strain gcn3, hits give low values",0.979
same,normalized growth,"S. cerevisiae deletion strains, locus YKR091W, strain srl3, hits give low values",0.986
same,normalized growth,"S. cerevisiae deletion strains, locus YLL001W, strain dnm1, hits give low values",1
same,normalized growth,"S. cerevisiae deletion strains, locus YLL026W, hits give low values",0.976
same,normalized growth,"S. cerevisiae deletion strains, locus YLL041C, strain sdh2, hits give low values",0.98
same,normalized growth,"S. cerevisiae deletion strains, locus YLR027C, strain aat2, hits give low values",0.981
same,normalized growth,"S. cerevisiae deletion strains, locus YLR039C, strain RIC1, hits give low values",0.92
same,normalized growth,"S. cerevisiae deletion strains, locus YLR058C, strain SHM2, hits give low values",0.985
same,normalized growth,"S. cerevisiae deletion strains, locus YLR102C, strain apc9, hits give low values",0.979
same,normalized growth,"S. cerevisiae deletion strains, locus YLR113W, strain HOG1, hits give low values",0.709 (active)
same,normalized growth,"S. cerevisiae deletion strains, locus YLR221C, strain rsa3, hits give low values",0.971
same,normalized growth,"S. cerevisiae deletion strains, locus YLR258W, strain gsy2, hits give low values",0.96
same,normalized growth,"S. cerevisiae deletion strains, locus YLR262C, strain YPT6 (second series), hits give low values",0.891
same,normalized growth,"S. cerevisiae deletion strains, locus YLR262C, strain YPT6, hits give low values",0.918
same,normalized growth,"S. cerevisiae deletion strains, locus YLR268W, strain sec22, hits give low values",0.974
same,normalized growth,"S. cerevisiae deletion strains, locus YLR320W, strain mms22, hits give low values",0.94
same,normalized growth,"S. cerevisiae deletion strains, locus YLR330W, strain CHS5, hits give low values",0.98
same,normalized growth,"S. cerevisiae deletion strains, locus YLR342W, strain FKS1 (second series), hits give low values",0.931
same,normalized growth,"S. cerevisiae deletion strains, locus YLR342W, strain FKS1, hits give low values",0.954
same,normalized growth,"S. cerevisiae deletion strains, locus YLR357W, strain rsc2, hits give low values",1.01
same,normalized growth,"S. cerevisiae deletion strains, locus YLR370C, strain arc18, hits give low values",0.972
same,normalized growth,"S. cerevisiae deletion strains, locus YLR371W, strain rom2, hits give low values",1.01
same,normalized growth,"S. cerevisiae deletion strains, locus YLR384C, strain iki3, hits give low values",0.979
same,normalized growth,"S. cerevisiae deletion strains, locus YLR418C, strain cdc73, hits give low values",0.95
same,normalized growth,"S. cerevisiae deletion strains, locus YML016C, strain PPZ1, hits give low values",0.976
same,normalized growth,"S. cerevisiae deletion strains, locus YML032C, strain rad52, hits give low values",0.984
same,normalized growth,"S. cerevisiae deletion strains, locus YML120C, strain ndi1, hits give low values",0.975
same,normalized growth,"S. cerevisiae deletion strains, locus YML124C, strain tub3, hits give low values",0.964
same,normalized growth,"S. cerevisiae deletion strains, locus YMR058W, strain fet3, hits give low values",1
same,normalized growth,"S. cerevisiae deletion strains, locus YMR078C, strain ctf18, hits give low values",0.984
same,normalized growth,"S. cerevisiae deletion strains, locus YMR125W, strain sto1, hits give low values",0.996
same,normalized growth,"S. cerevisiae deletion strains, locus YMR129W, hits give low values",0.973
same,normalized growth,"S. cerevisiae deletion strains, locus YMR205C, strain PFK2, hits give low values",0.937
same,normalized growth,"S. cerevisiae deletion strains, locus YMR223W, strain ubp8, hits give low values",0.997
same,normalized growth,"S. cerevisiae deletion strains, locus YMR231W, strain pep5, hits give low values",0.981
same,normalized growth,"S. cerevisiae deletion strains, locus YMR307W, strain GAS1, hits give low values",0.85
same,normalized growth,"S. cerevisiae deletion strains, locus YNL067W, strain RPL9B, hits give low values",0.997
same,normalized growth,"S. cerevisiae deletion strains, locus YNL071W, strain lat1, hits give low values",0.981
same,normalized growth,"S. cerevisiae deletion strains, locus YNL128W, strain TEP1, hits give low values",1.01
same,normalized growth,"S. cerevisiae deletion strains, locus YNL153C, strain GIM3, hits give low values",0.988
same,normalized growth,"S. cerevisiae deletion strains, locus YNL183C, strain NPR1, hits give low values",0.82 (active)
same,normalized growth,"S. cerevisiae deletion strains, locus YNL209W, strain ssb2, hits give low values",0.977
same,normalized growth,"S. cerevisiae deletion strains, locus YNL233W, strain BNI4, hits give low values",1
same,normalized growth,"S. cerevisiae deletion strains, locus YNL248C, strain rpa49, hits give low values",1.01
same,normalized growth,"S. cerevisiae deletion strains, locus YNL250W, strain rad50, hits give low values",0.979
same,normalized growth,"S. cerevisiae deletion strains, locus YNL271C, strain bni1, hits give low values",0.978
same,normalized growth,"S. cerevisiae deletion strains, locus YNL298W, strain CLA4, hits give low values",0.956
same,normalized growth,"S. cerevisiae deletion strains, locus YNL307C, strain MCK1, hits give low values",0.985
same,normalized growth,"S. cerevisiae deletion strains, locus YNL322C, strain KRE1 (second series), hits give low values",0.965
same,normalized growth,"S. cerevisiae deletion strains, locus YNL322C, strain KRE1, hits give low values",0.968
same,normalized growth,"S. cerevisiae deletion strains, locus YNR049C, strain mso1, hits give low values",0.988
same,normalized growth,"S. cerevisiae deletion strains, locus YNR052C, strain pop2, hits give low values",0.997
same,normalized growth,"S. cerevisiae deletion strains, locus YOL012C, strain htz1",1.44
same,normalized growth,"S. cerevisiae deletion strains, locus YOL147C, strain pex11, hits give low values",0.977
same,normalized growth,"S. cerevisiae deletion strains, locus YOR001W, strain rrp6, hits give low values",0.972
same,normalized growth,"S. cerevisiae deletion strains, locus YOR061W, strain CKA2, hits give low values",0.983
same,normalized growth,"S. cerevisiae deletion strains, locus YOR069W, strain VPS5, hits give low values",0.973
same,normalized growth,"S. cerevisiae deletion strains, locus YOR070C, strain gyp1, hits give low values",0.974
same,normalized growth,"S. cerevisiae deletion strains, locus YOR080W, strain dia2, hits give low values",0.972
same,normalized growth,"S. cerevisiae deletion strains, locus YOR083W, strain WHI5, hits give low values",1
same,normalized growth,"S. cerevisiae deletion strains, locus YOR106W, strain vam3, hits give low values",1
same,normalized growth,"S. cerevisiae deletion strains, locus YOR136W, strain idh2, hits give low values",0.985
same,normalized growth,"S. cerevisiae deletion strains, locus YOR144C, strain elg1, hits give low values",0.981
same,normalized growth,"S. cerevisiae deletion strains, locus YOR184W, strain ser1, hits give low values",0.989
same,normalized growth,"S. cerevisiae deletion strains, locus YOR231W, strain MKK1, hits give low values",0.809 (active)
same,normalized growth,"S. cerevisiae deletion strains, locus YOR265W, strain rbl2, hits give low values",0.967
same,normalized growth,"S. cerevisiae deletion strains, locus YOR270C, strain vph1, hits give low values",1
same,normalized growth,"S. cerevisiae deletion strains, locus YOR290C, strain snf2, hits give low values",0.969
same,normalized growth,"S. cerevisiae deletion strains, locus YOR316C, strain cot1, hits give low values",0.972
same,normalized growth,"S. cerevisiae deletion strains, locus YPL051W, strain arl3, hits give low values",0.967
same,normalized growth,"S. cerevisiae deletion strains, locus YPL078C, strain atp4, hits give low values",0.993
same,normalized growth,"S. cerevisiae deletion strains, locus YPL106C, strain sse1, hits give low values",0.933
same,normalized growth,"S. cerevisiae deletion strains, locus YPL240C, strain hsp82, hits give low values",0.978
same,normalized growth,"S. cerevisiae deletion strains, locus YPL241C, strain CIN2, hits give low values",0.971
same,normalized growth,"S. cerevisiae deletion strains, locus YPL256C, strain CLN2, hits give low values",0.838
same,normalized growth,"S. cerevisiae deletion strains, locus YPR119W, strain clb2, hits give low values",0.965
same,normalized growth,"S. cerevisiae deletion strains, locus YPR141C, strain kar3, hits give low values",0.957
same,normalized growth,"S. cerevisiae deletion strains, locus YPR163C, strain tif3, hits give low values",1.01
same,normalized growth,"S. cerevisiae deletion strains, locus YPR167C, strain met16, hits give low values",0.987
same,normalized growth,"S. cerevisiae deletion strains, strain wtn01, hits give low values",0.956
same,normalized growth,"S. cerevisiae strains, strain wild type, hits give low values",0.974
